# Screens (PubChem)
# Methyltransferases = Primary Screen for Target Class Profiling of Small Molecule Inhibitors of Methyltransferases | purified enzyme, MTase-Glo SAH luminescence; hits give low values | calls only at 40 µM | actives 3.9% (n = 25,000); call rule not given here
#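 Each enzyme was reacted with SAM and its substrate, with compounds tested once at 40 uM; SAH formed was read by MTase-Glo luminescence.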
# Calls only; . = inactive; + = active, no number. The full list was thinned out, with hits kept by preference.
SMILES,Methyltransferases
Cc1ccc(CNC(=O)N2Cc3ccccc3-n3cccc3C2c2ccccc2)cc1 (stereo not given),.
COc1ccc(C2c3cccn3-c3ccccc3CN2C(=O)Nc2ccccc2F)cc1OC (stereo not given),.
O=C(Nc1ccc(F)cc1)N1Cc2ccccc2-n2cccc2C1c1cccc(Cl)c1 (stereo not given),.
COc1cccc(CNC(=O)N2Cc3ccccc3-n3cccc3C2c2ccc(Cl)cc2)c1 (stereo not given),.
CCC1c2cccn2-c2ccccc2CN1C(=O)Nc1cc(Cl)c(OC)cc1OC (stereo not given),.
Cc1ccc(NC(=O)N2Cc3ccccc3-n3cccc3C2c2ccccc2C)cc1Cl (stereo not given),.
CC(N)Cc1c[nH]c2ccccc12 (stereo not given),.
COC(=O)CCNC(=O)N1Cc2ccccc2-n2cccc2C1c1ccc(F)cc1 (stereo not given),.
CN(C)c1ccc(C2c3cccn3-c3ccccc3CN2C(=O)Nc2ccc(F)cc2)cc1 (stereo not given),.
COc1ccccc1NC(=O)N1Cc2ccccc2-n2cccc2C1c1cc(F)cc(F)c1 (stereo not given),.
COc1ccc(NC(=O)N2Cc3ccccc3-n3cccc3C2c2ccccc2C)cc1OC (stereo not given),.
CC(C)C1c2cccn2-c2ccccc2CN1C(=O)Nc1cccc(Br)c1 (stereo not given),.
Cc1cccc(C2c3cccn3-c3ccccc3CN2C(=O)NCc2ccc(F)cc2)c1 (stereo not given),.
COc1ccc(NC(=O)N2Cc3ccccc3-n3cccc3C2c2ccccc2)cc1 (stereo not given),.
NC(Cc1cc(O)c(O)cc1O)C(=O)O (stereo not given),+
CC1C/C=C/C(O)C(O)CC/C=C/c2cc(O)cc(O)c2C(=O)O1 (stereo not given),.
CSc1ccc(C2c3cccn3-c3ccccc3CN2C(=O)NC2CCCC2)cc1 (stereo not given),.
CCC1c2cccn2-c2ccccc2CN1C(=O)Nc1ccccc1Br (stereo not given),.
COc1ccc(C2c3cccn3-c3ccccc3CN2C(=O)Nc2cc(F)ccc2F)cc1OC (stereo not given),.
COc1cc(N2CCN(C)CC2)ccc1N,+
CCc1ccc(NC(=O)N2Cc3ccccc3-n3cccc3C2c2ccccc2C)cc1 (stereo not given),.
N[C@@H](Cn1oc(=O)[nH]c1=O)C(=O)O,.
O=C(Nc1ccc(F)c(Cl)c1)N1Cc2ccccc2-n2cccc2C1c1ccccc1 (stereo not given),.
CN(C)c1cc2c(cc1Sc1nc3c(N)nccc3n1CCNCC(C)(C)C)OCO2,+
C=C[C@H]1[C@H](O[C@@H]2O[C@H](CO)[C@@H](O)[C@H](O)[C@H]2O)OC=C2C(=O)OCC[C@H]21,.
SMILES,Methyltransferases
CN(N=O)c1ccc(O)c(O)c1,+
Cc1ccc(NC(=O)N2Cc3ccccc3-n3cccc3C2C(C)C)c(C)c1 (stereo not given),.
COC(=O)c1cccc(NC(=O)N2Cc3ccccc3-n3cccc3C2c2cccs2)c1 (stereo not given),.
Cc1ccccc1C1c2cccn2-c2ccccc2CN1C(=O)NCc1ccc(F)cc1 (stereo not given),.
NCCc1c[nH]c2ccccc12,+
CCCN(CCC)C1CCc2cccc(O)c2C1 (stereo not given),.
CN(C)c1ccc(C2c3cccn3-c3ccccc3CN2C(=O)Nc2ccccc2F)cc1 (stereo not given),.
CC(=O)NCCc1c[nH]c2ccccc12,.
C=C(CO)C(=O)O[C@H]1CC(=C)[C@@H]2C[C@H](O)C(=C)[C@@H]2[C@H]2OC(=O)C(=C)[C@@H]21,+
O=C(Nc1ccc2c(c1)OCCO2)N1Cc2ccccc2-n2cccc2C1c1ccccc1 (stereo not given),.
CSc1ccc(C2c3cccn3-c3ccccc3CN2C(=O)NCc2ccccc2)cc1 (stereo not given),.
Cc1cccc(C2c3cccn3-c3ccccc3CN2C(=O)Nc2ccc(C)c(C)c2)c1 (stereo not given),.
O=C(NC1CCCC1)N1Cc2ccccc2-n2cccc2C1c1ccccc1Cl (stereo not given),.
CCCCCOc1cc2c(cc1-c1cc(/C=C/C(=O)O)ccc1O)C(C)(C)CCC2(C)C,+
NC(=O)CI,+
Cc1ccc(NC(=O)N2Cc3ccccc3-n3cccc3C2C(C)C)cc1 (stereo not given),.
CCOCCCNC(=O)N1Cc2ccccc2-n2cccc2C1c1ccccc1C (stereo not given),.
O=C(Nc1ccccc1F)N1Cc2ccccc2-n2cccc2C1c1cccc(Cl)c1 (stereo not given),.
Cc1ccc(NC(=O)N2Cc3ccccc3-n3cccc3C2c2ccccc2)cc1 (stereo not given),.
CCCNC(=O)N1Cc2ccccc2-n2cccc2C1c1ccc(OC)cc1 (stereo not given),.
COc1ccc(C2c3cccn3-c3ccccc3CN2C(=O)Nc2ccc(C)c(C)c2)cc1OC (stereo not given),.
CCCN(CCC)C1CCc2ccc(O)cc2C1 (stereo not given),+
Cc1ccc(NC(=O)N2Cc3ccccc3-n3cccc3C2c2ccccc2C)c(C)c1 (stereo not given),.
COc1ccc(NC(=O)N2Cc3ccccc3-n3cccc3C2c2cccc(Cl)c2)cc1 (stereo not given),.
COc1ccc(OC)c(NC(=O)N2Cc3ccccc3-n3cccc3C2c2cccs2)c1 (stereo not given),.
SMILES,Methyltransferases
Cc1o[nH]c(=O)c1CC(N)C(=O)O (stereo not given),.
CCc1ccccc1NC(=O)N1Cc2ccccc2-n2cccc2C1c1ccccc1 (stereo not given),.
CCOCCCNC(=O)N1Cc2ccccc2-n2cccc2C1c1ccc(C(C)C)cc1 (stereo not given),.
CCc1ccccc1NC(=O)N1Cc2ccccc2-n2cccc2C1c1ccc(SC)cc1 (stereo not given),.
CCC1c2cccn2-c2ccccc2CN1C(=O)Nc1ccc(C)cc1 (stereo not given),.
C[C@H]1CCCC(=O)CCC/C=C/c2cc(O)cc(O)c2C(=O)O1,+
COC(=O)CCNC(=O)N1Cc2ccccc2-n2cccc2C1c1cccc(Cl)c1 (stereo not given),.
CC(C)CCNC(=O)N1Cc2ccccc2-n2cccc2C1c1cccc(Cl)c1 (stereo not given),.
CCCN(CCC)[C@@H]1CCc2ccc(O)cc2C1,.
Cc1[nH]nc2ccc(-c3cncc(OC[C@@H](N)Cc4c[nH]c5ccccc45)c3)cc12,+
Cc1ccc(NC(=O)N2Cc3ccccc3-n3cccc3C2c2ccccc2Cl)cc1 (stereo not given),.
COc1cc(C(=O)O[C@H]2[C@@H]3C=CO[C@@H](O[C@@H]4O[C@H](CO)[C@@H](O)[C@H](O)[C@H]4O)[C@@H]3[C@@]3(CO)O[C@@H]23)ccc1O,+
Clc1ccc([C@]23CNC[C@H]2C3)cc1Cl,+
COC(=O)c1ccccc1NC(=O)N1Cc2ccccc2-n2cccc2C1c1ccc(C)cc1 (stereo not given),.
CC1CCCCCC(=O)c2c(O)cc(O)cc2CC(=O)O1 (stereo not given),.
